Measurements from PubChem BioAssay.
Calls of active or inactive are those of the source.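 How the source made its calls, unless noted: active means visual image review flags a hit and inhibition of aggregation exceeds 20%; inconclusive means visual hit but inhibition at or below 20%; inactive means no hit on visual image review.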

Key:
[1] = inhibitors of TNFa-induced NFkB p65 translocation, primary screen, imaging, HUVEC, MLSMR starter and 10KST1 sets (AID 438;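 active means inhibition above 20% together with a positive visual image hit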;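 further: compound added about 3h40 before a 20 min TNFalpha stimulation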;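 on inhibition: signal is the nuclear over cytoplasmic p65 intensity ratio per well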); conditions: HUVEC TNFa-induced p65 nuclear translocation; cell count: measured here: nuclei count (cytotoxicity indicator), at 2.08 µM; inhibition: at 2 µM, stronger effect = higher value, 0% TNFa-plus-vehicle, 100% no-TNFa wells
[2] = inhibitors of mutant huntingtin aggregation, primary screen, imaging, exon1htt(103Q)mCFP cells, high-content imaging (AID 483); conditions: exon1htt(103Q)mCFP cell line, aggregate imaging, at 2 µM; inhibition of aggregation: stronger effect = higher value; nuclei count: measured here: cell count, toxicity;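 further: compound exposure lasted 3 days before fixation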;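 on nuclei count: percent of the per-plate median nuclei count of sample wells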
[3] = inhibitors of E-selectin induction by TNFa, primary screen, imaging, HUVEC, immunofluorescence, MLSMR starter and 10KST1 sets (AID 487;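 active means visually confirmed hit in the image check and inhibition above 20%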;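 on inhibition: signal is fraction of cell area covered by stained E-selectin grains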;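 on nuclei count: 100% = median nuclei count of all wells on the same plate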); conditions: HUVEC TNFalpha-induced E-selectin immunofluorescence imaging, at 2 µM; inhibition: stronger effect = higher value; nuclei count: measured here: cell number, toxicity
[4] = target: Voltage-gated potassium channel subunit beta-2 (Rattus norvegicus) (UniProt P62483); assay: KvBeta enzyme negative modulators, primary screen, biochemical, NADPH fluorescence (AID 622;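 active means fluorescence slope higher than the sample average by over 3 SD, cut at about -0.22 in these data, passing the limit was not always enough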;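 further: slope of raw intensity against log time taken from 70 to 1610 s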); conditions: recombinant KvBeta, 4-cyanobenzaldehyde reduction, at 10 µM, stronger effect = higher value
Chain of Voltage-gated potassium channel subunit beta-2 (Rattus norvegicus) (P62483 whole entry, looked up): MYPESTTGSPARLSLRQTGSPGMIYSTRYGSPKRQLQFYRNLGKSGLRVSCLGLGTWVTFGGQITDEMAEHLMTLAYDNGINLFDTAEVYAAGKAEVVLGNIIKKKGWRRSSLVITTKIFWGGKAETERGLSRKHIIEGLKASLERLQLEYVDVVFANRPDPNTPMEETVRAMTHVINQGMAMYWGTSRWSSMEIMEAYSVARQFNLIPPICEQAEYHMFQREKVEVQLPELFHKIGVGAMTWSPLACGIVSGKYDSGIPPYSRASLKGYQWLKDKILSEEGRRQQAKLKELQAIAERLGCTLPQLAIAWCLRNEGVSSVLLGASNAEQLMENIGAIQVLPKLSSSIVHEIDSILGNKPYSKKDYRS

[5] = target: Voltage-gated potassium channel subunit beta-2 (Rattus norvegicus) (UniProt P62483); assay: KvBeta positive modulators, primary screen, biochemical, NADPH fluorescence (AID 623;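 active means NADPH fluorescence slope more negative than the mean of all samples by about 3 SD, 99.7% confidence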;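 further: fluorescence intensity change per second fitted from 20 to 320 s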); conditions: Recombinant KvBeta, NADPH fluorescence decrease slope, 10 min; at 10 µM; stronger effect = lower value
[6] = target: Alpha-2C adrenergic receptor (Homo sapiens) (UniProt P18825); assay: modulators of alpha2C/GIRK thallium flux, primary screen, cell-based, HEK293 alpha2C/GIRK1/2 (AID 624;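 active means fluorescence slope after compound addition differing from the mean of all screened samples at 99.7% confidence, in either direction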;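 further: slope of fluorescence ratio to pre-addition baseline per second over 15 to 24 s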); conditions: thallium flux BTC fluorescence, at 10 µM, actives lie on both sides
Chain of Alpha-2C adrenergic receptor (Homo sapiens) (P18825 whole entry, looked up): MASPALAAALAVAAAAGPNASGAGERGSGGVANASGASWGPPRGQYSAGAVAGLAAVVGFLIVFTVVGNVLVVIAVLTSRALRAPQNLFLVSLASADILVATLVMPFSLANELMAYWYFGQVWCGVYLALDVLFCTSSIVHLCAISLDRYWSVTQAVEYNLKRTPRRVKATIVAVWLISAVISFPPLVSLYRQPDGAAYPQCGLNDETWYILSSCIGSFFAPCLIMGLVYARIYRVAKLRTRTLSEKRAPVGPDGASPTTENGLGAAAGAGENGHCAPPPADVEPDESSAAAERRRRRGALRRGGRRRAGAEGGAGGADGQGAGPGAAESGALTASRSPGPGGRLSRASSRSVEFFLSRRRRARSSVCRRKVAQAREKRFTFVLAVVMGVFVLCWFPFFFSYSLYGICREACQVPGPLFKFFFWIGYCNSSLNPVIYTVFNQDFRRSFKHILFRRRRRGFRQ

[7] = inhibitors of Sendai virus-induced IRF3 signaling, primary screen, TLR/RLR signaling modifier project, cell-based, Sendai virus stimulus, luciferase, 10K MLSCN set (AID 602276;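 active means inhibition at or above 50% at 10 µM; inactive means inhibition below 50%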;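 further: firefly luciferase from ISG56 promoter only with Renilla not read in this screen; 0% = Sendai virus plus DMSO and 100% = medium plus DMSO without virus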); conditions: HEK293 RL24 IRF3 luciferase reporter, at 10 µM, stronger effect = higher value
[8] = inhibitors of poly I:C-induced TLR3 signaling, primary screen, cell-based, poly I:C stimulus, luciferase, 10K MLSCN set (AID 602277;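 active means inhibition of the reporter signal at or above 50%; inactive means inhibition below 50%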); conditions: HEK293-TLR3 RL24 IRF3 luciferase reporter, at 10 µM, stronger effect = higher value

SMILES | cell count [1] | inhibition [1] | inhibition of aggregation [2] | nuclei count [2] | inhibition [3] | nuclei count [3] | fluorescence slope [4] | NADPH fluorescence slope [5] | slope [6] | inhibition [7] | inhibition [8]
Cc1ccc(C)c(N2CCN(CCCNC(=O)Cn3cc4c(n3)CCCCC4)CC2)c1 | 771 | -4.3% (inactive) | -55.1% (inactive) | 114% | -60.6% (inactive) | 110% | -0.619 (inactive) | -3.7e-05 (inactive) | 0.00461 (inactive) | 7.36% (inactive) | 19% (inactive)
Cc1c(NC(=O)C(C)Oc2ncnc3ccccc23)c(=O)n(-c2ccccc2)n1C (stereo not drawn) | 547 | -1.7% (inactive) | -8.5% (inactive) | 78% | -5.8% (inactive) | 111% | -0.506 (inactive) | -5e-05 (inactive) | 0.00757 (inactive) | -7.59% (inactive) | 19.3% (inactive)
CCOc1ccccc1N(CC(=O)N1CCCCCC1)S(C)(=O)=O | 358 | -10% (inactive) | -1.2% (inactive) | 117% | -83.5% (inactive) | 117% | -0.447 (inactive) | -1.3e-05 (inactive) | 0.00598 (inactive) | 9.48% (inactive) | 19.4% (inactive)
O=C(CC(CC(=O)c1ccccc1)C(=O)O)c1ccccc1 | 393 | 8.7% (inactive) | -4.6% (inactive) | 91.9% | -52.5% (inactive) | 109% | -0.525 (inactive) | -3.8e-05 (inactive) | 0.0059 (inactive) | -0.637% (inactive) | -0.177% (inactive)
COc1ccc(C(=O)N2CCN(C3CCCCC3)CC2)c(OC)c1 | 324 | -0.9% (inactive) | -21.3% (inactive) | 83.3% | -48.1% (inactive) | 138% | -0.609 (inactive) | -1.5e-05 (inactive) | 0.00408 (inactive) | 1% (inactive) | 12.4% (inactive)
COc1ccc(-c2nc(SC)n(S(=O)(=O)c3ccccc3)n2)cc1 | 683 | -1.9% (inactive) | 7.6% (inactive) | 99.4% | -122% (inactive) | 109% | -0.476 (inactive) | 9.5e-05 (inactive) | 0.00851 (inactive) | -26% (inactive) | -119% (inactive)
O=P(O)(O)C(O)C(F)(F)C(F)(F)C(F)(F)C(F)F (stereo not drawn) | 436 | 8.1% (inactive) | -7% (inactive) | 108% | 12.7% (inactive) | 127% | -0.31 (inactive) | -2e-06 (inactive) | 0.0027 (inactive) | 19.8% (inactive) | 17.5% (inactive)
CN1C(=S)SC(C)(NO)C1(C)C (stereo not drawn) | 446 | 6.5% (inactive) | 7.3% (inactive) | 78.4% | 2.9% (inactive) | 107% | -0.479 (inactive) | -0.000139 (active) | 0.00444 (inactive) | 15.4% (inactive) | 16% (inactive)
CSCC[C@@H](Nc1nc(-c2ccccc2)nc2c1oc1ccccc12)C(=O)O | 322 | 1.9% (inactive) | -20.9% (inactive) | 83.4% | -92.1% (inactive) | 123% | -0.442 (inactive) | 9.3e-06 (inactive) | 0.00719 (inactive) | 4.35% (inactive) | 41% (inactive)
Cc1ccccc1OCc1nnc(SCC(=O)NCc2ccccc2)n1C | 409 | 3.9% (inactive) | -6.5% (inactive) | 106% | -22.7% (inactive) | 120% | -0.521 (inactive) | 5.8e-06 (inactive) | 0.00575 (inactive) | 12% (inactive) | 23.6% (inactive)
O=C(NCc1ccc2c(c1)OCO2)c1ccc(NS(=O)(=O)c2ccc3c(c2)OCCO3)cc1 | 499 | -22.3% (inactive) | 20.4% (inactive) | 104% | -0.9% (inactive) | 128% | -0.615 (inactive) | -2.7e-05 (inactive) | 0.00624 (inactive) | 10.8% (inactive) | 17.5% (inactive)
CN(C)c1cccc(NC(=O)CCc2ccccc2)c1 | 503 | -5.1% (inactive) | -5.3% (inactive) | 106% | -7.2% (inactive) | 95.9% | -0.594 (inactive) | 9.8e-06 (inactive) | 0.00703 (inactive) | -9.67% (inactive) | -5.4% (inactive)
O=c1c2ccc(-c3nnc4n3-c3ccccc3SC4)cc2nc2n1CCCCC2 | 473 | -1.1% (inactive) | 9% (inactive) | 111% | -41.6% (inactive) | 116% | -0.414 (inactive) | -3.1e-05 (inactive) | 0.00551 (inactive) | 11.2% (inactive) | 14.5% (inactive)
